The source made the active and inactive calls.
Columns and labels:
[1] = test system: PRMT1 (protein arginine N-methyltransferase 1); experiment: PRMT1 binders on small-molecule microarrays, primary screen, biochemical, small-molecule microarray, 635 nm fluorescence (AID 1088); details: small-molecule microarray binding, higher = more signal;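 further: binding of Prmt1 protein to compounds spotted on small-molecule microarray slides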
[2] = yeast growth modulation, basal conditions, primary screen, YJM789 clinical isolate, OD600, 24 h (AID 1089);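 further: growth of clinical yeast isolate S. cerevisiae YJM 789 seeded 1000 cells per well; test concentration not given here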; details: S. cerevisiae YJM789 growth, higher = more signal, called active from +8 up or from −8 down
[3] = fission yeast growth modulation, primary screen, strain 972, OD600, 24 h, no modulator (AID 1090);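 further: basal condition with compound alone and no growth modifier present; test concentration not given here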; details: S. pombe 972 growth, higher = more signal, called active from +8 up or from −8 down
[4] = S. cerevisiae growth modulation with rapamycin, primary screen, strain BY4716, OD600, 96 h (AID 1091); details: higher = more signal, called active from +8 up or from −8 down; further: test concentration not given here
[5] = molecular target: Torsin-1A-interacting protein 2 (Homo sapiens) (UniProt Q8NFQ8); experiment: LULL1 binders on small-molecule microarray, primary screen, cell lysate, human LULL1 lysate, 635/667 nm fluorescence (AID 1092); details: hLULL1 lysate binding, 635 nm fluorescence, higher = more signal;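 further: probe is lysate of COS7 cells overexpressing human LULL1; score merges per-feature 667 nm fluorescence with signal-to-noise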
[6] = E. coli growth modulation, two-sided OD650, primary screen, E. coli filamentation project, strain DRC41, 24 h (AID 1093); details: OD650, 24 h, higher = more signal, called active from +8 up or from −8 down;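 further: MC1000 strain lacking acrAB efflux and sulA so SOS filamentation is blocked; test concentration not given here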
[7] = small-molecule microarray binders of probe aLefty2, primary screen, biochemical, biotinylated probe, 635/667 nm fluorescence (AID 1094); details: higher = more signal;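 further: score merges spot fluorescence near 667 nm with spot signal-to-noise ratio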
[8] = test system: Noggin (protein binding on small-molecule microarray); experiment: Noggin binders on small-molecule microarray, primary screen, biochemical, 635/667 nm fluorescence (AID 1095); details: 635 nm fluorescence, higher = more signal;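 further: score merges 667 nm feature fluorescence with signal to noise over triplicate slides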
[9] = molecular target: Neurogenic locus notch homolog protein 3 (Homo sapiens) (UniProt Q9UM47); experiment: NOTCH3 binders on small-molecule microarray, primary screen, biochemical, 635/667 nm fluorescence (AID 1096); details: NOTCH3 binding, 635 nm fluorescence, higher = more signal
[10] = small-molecule microarray binders of probe aEGFR, primary screen, biochemical, biotinylated probe, 635/667 nm fluorescence (AID 1097); details: higher = more signal;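 further: probe is a biotinylated anti-EGFR antibody binding compounds printed on slides; score combines fluorescence near 667 nm and signal to noise of each spot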
[11] = test system: Plasmodium falciparum Sir2 (PF13_0152, Sir2A); experiment: pfSir2 binders on small-molecule microarrays, primary screen, biochemical, small-molecule microarray, 635 nm fluorescence (AID 1098); details: small-molecule microarray binding, fluorescence 635 nm; higher = more signal;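 further: score merges spot fluorescence intensity with its signal-to-noise ratio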
[12] = small-molecule microarray binders of probe aDKK1, primary screen, biochemical, biotinylated probe, 635/667 nm fluorescence (AID 1099); details: higher = more signal;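 further: score merges 667nm spot fluorescence with signal to noise across triplicate slides; reference of the scale not given here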
[13] = small-molecule microarray binders of probe aCHRDL2, primary screen, biochemical, biotinylated probe, 635/667 nm fluorescence (AID 1100); details: higher = more signal
[14] = splicing luciferase reporter signal modulators, primary screen, spliceosome inhibition project, cell-based, HEK293, splice +/- reporter (AID 1101); details: luminescence, 24 h, higher = more signal, called active from +8 up or from −8 down;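 further: HEK293 cells carrying a splicing-competent luciferase reporter gene; test concentration not given here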
[15] = molecular target: Fibroblast growth factor 10 (Homo sapiens) (UniProt O15520); experiment: FGF10 binders on small-molecule microarrays, primary screen, biochemical, small-molecule microarray, 635 nm fluorescence (AID 1102); details: FGF10 binding, fluorescence 635 nm, higher = more signal
[16] = test system: glycogen synthase kinase-3 (GSK3A per assay name; protocol says GSK3B); experiment: GSK3 binders on small-molecule microarrays, primary screen, biochemical, small-molecule microarray, 635 nm fluorescence, GSK3A (AID 1103); details: small-molecule microarray binding, fluorescence 635 nm; higher = more signal; further: the record names both GSK3A and GSK3B
[17] = molecular target: Epidermal growth factor receptor (Homo sapiens) (UniProt P00533); experiment: EGFR binders on small-molecule microarrays, primary screen, biochemical, small-molecule microarray, 635 nm fluorescence (AID 1104); details: EGFR binding, higher = more signal;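 further: score merges 667 nm emission intensity with spot signal to noise over triplicate slides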
[18] = molecular target: Follistatin-related protein 3 (Homo sapiens) (UniProt O95633); experiment: FSTL3 binders on small-molecule microarrays, primary screen, biochemical, small-molecule microarray, 635 nm fluorescence (AID 1105); details: FSTL3 binding, higher = more signal;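 further: score merges emission near 667 nm and signal to noise per printed spot across three slides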
[19] = molecular target: Dickkopf-related protein 1 (Homo sapiens) (UniProt O94907); experiment: DKK1 binders on small-molecule microarrays, primary screen, biochemical, small-molecule microarray, 635 nm fluorescence scan (AID 1106); details: DKK1 binding, higher = more signal;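 further: score merges emission near 667 nm with signal to noise over three replicate slides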
[20] = test system: Inhibin beta A chain (activin A); experiment: INHBA (activin A) binders on microarrays, primary screen, biochemical, small-molecule microarray, 635 nm fluorescence scan (AID 1107); details: small-molecule microarray binding, higher = more signal;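 further: mouse activin A protein probed at 4.33 µg/mL on printed slides; score merges bound-protein fluorescence near 667 nm with spot signal-to-noise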

Sequence of Torsin-1A-interacting protein 2 (Homo sapiens) (Q8NFQ8 whole entry, looked up): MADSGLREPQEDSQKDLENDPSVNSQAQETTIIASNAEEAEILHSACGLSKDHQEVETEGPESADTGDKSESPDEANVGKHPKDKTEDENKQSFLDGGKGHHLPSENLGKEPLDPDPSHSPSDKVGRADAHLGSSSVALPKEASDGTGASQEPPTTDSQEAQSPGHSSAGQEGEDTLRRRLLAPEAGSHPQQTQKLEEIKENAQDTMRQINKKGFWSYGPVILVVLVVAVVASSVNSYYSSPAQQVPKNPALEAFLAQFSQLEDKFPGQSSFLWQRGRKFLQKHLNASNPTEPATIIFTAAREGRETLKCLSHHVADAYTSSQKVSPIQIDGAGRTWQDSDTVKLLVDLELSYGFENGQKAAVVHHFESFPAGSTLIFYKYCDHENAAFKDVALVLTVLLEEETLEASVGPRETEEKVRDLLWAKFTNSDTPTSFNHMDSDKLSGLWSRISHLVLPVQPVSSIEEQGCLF
Sequence of Epidermal growth factor receptor (Homo sapiens) (P00533 whole entry, looked up): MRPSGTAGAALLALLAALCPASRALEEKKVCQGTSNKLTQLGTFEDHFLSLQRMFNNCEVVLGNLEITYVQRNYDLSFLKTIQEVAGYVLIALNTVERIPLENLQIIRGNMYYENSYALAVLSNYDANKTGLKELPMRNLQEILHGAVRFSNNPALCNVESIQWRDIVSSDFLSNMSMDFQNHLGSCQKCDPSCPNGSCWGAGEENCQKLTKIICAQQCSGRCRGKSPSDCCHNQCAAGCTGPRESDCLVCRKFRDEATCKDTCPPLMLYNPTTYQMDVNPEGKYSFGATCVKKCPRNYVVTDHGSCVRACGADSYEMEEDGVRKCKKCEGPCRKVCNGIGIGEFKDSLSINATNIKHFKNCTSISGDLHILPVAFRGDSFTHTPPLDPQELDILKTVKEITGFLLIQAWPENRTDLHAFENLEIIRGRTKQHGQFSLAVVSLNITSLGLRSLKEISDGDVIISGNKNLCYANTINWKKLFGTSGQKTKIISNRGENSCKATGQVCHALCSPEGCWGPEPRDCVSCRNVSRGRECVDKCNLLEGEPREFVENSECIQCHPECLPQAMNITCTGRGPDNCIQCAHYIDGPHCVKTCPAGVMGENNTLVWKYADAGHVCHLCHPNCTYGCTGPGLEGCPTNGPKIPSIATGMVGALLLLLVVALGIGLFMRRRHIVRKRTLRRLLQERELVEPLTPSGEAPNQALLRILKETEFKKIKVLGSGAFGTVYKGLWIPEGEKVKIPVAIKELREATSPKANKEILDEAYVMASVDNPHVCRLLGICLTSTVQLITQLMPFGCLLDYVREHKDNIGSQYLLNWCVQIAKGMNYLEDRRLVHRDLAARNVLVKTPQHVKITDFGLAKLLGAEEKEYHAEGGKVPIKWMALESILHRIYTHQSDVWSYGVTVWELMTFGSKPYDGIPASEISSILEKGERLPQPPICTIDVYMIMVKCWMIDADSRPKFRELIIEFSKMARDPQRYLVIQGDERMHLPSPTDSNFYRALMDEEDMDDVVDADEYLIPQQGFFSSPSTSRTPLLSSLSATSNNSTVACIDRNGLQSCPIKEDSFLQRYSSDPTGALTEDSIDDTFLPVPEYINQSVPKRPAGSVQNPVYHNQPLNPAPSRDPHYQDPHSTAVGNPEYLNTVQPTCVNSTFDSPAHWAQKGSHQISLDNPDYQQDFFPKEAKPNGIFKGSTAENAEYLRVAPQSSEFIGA
Sequence of Follistatin-related protein 3 (Homo sapiens) (O95633 whole entry, looked up): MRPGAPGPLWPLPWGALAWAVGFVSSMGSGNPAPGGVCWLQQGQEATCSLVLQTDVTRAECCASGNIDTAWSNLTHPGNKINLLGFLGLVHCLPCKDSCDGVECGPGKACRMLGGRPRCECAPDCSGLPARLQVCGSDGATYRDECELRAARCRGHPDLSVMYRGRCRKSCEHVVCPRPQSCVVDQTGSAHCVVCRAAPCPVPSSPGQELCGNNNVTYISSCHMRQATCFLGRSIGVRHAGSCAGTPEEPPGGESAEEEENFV
Sequence of Neurogenic locus notch homolog protein 3 (Homo sapiens) (Q9UM47 whole entry, looked up): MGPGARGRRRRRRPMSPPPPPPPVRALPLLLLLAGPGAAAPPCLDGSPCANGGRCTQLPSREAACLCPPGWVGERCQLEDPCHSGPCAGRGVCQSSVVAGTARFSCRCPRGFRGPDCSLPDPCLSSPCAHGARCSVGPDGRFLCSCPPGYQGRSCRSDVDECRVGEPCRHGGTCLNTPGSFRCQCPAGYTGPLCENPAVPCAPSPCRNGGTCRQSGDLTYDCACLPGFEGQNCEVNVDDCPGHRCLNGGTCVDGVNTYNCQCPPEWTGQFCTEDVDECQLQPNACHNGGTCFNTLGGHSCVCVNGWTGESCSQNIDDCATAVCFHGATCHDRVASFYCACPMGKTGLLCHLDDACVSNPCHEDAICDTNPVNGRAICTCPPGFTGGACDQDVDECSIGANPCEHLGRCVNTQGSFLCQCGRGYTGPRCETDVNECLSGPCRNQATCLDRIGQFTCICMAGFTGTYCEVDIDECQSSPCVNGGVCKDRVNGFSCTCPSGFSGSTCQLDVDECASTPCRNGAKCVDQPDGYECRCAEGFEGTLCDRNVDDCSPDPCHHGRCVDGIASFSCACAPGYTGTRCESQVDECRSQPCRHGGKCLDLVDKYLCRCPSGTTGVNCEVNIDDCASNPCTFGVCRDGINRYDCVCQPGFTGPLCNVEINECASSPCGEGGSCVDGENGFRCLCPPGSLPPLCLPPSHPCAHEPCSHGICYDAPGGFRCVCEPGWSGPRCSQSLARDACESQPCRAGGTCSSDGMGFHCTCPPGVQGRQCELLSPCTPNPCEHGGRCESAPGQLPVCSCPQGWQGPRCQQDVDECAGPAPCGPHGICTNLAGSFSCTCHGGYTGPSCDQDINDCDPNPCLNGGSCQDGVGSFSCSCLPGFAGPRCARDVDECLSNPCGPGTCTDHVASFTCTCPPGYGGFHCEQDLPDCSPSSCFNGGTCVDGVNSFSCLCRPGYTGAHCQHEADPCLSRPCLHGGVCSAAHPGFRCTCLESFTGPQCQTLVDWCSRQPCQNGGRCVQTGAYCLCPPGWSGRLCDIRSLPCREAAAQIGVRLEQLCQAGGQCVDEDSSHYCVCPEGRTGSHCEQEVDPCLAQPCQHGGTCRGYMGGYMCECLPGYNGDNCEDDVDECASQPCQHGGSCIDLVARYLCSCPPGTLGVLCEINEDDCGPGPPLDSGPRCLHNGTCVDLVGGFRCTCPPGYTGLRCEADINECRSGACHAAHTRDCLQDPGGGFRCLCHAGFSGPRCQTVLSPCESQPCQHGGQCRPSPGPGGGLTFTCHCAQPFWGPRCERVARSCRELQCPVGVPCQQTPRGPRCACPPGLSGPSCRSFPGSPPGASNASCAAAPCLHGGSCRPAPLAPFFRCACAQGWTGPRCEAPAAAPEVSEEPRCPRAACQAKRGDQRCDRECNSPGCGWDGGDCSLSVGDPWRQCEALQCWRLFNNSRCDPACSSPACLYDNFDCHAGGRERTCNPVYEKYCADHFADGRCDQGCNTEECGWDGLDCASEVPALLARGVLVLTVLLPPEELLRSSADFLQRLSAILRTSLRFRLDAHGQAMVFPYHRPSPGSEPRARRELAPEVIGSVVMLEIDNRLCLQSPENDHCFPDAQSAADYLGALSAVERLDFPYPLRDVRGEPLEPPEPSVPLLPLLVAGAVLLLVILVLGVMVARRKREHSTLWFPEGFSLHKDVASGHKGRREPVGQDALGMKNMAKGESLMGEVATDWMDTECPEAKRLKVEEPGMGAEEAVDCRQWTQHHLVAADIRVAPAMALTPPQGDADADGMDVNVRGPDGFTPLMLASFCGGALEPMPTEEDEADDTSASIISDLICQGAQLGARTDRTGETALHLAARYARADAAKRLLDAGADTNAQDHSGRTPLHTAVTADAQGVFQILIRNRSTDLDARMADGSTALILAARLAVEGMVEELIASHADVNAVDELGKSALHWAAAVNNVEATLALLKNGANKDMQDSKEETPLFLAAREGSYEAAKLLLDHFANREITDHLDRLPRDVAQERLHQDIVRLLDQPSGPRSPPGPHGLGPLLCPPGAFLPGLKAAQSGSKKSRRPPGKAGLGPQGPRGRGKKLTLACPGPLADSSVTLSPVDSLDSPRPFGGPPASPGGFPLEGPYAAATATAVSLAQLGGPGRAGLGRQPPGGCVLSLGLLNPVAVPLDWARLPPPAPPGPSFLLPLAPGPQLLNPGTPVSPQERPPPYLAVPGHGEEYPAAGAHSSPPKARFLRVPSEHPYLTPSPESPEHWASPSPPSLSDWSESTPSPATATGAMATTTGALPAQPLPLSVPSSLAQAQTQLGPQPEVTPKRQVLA
Sequence of Fibroblast growth factor 10 (Homo sapiens) (O15520 whole entry, looked up): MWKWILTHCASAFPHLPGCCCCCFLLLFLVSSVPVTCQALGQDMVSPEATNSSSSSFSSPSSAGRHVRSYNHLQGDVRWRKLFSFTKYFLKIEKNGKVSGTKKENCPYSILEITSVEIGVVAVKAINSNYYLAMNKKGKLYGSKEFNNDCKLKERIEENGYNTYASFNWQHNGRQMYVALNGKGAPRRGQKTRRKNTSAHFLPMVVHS
Sequence of Dickkopf-related protein 1 (Homo sapiens) (O94907 whole entry, looked up): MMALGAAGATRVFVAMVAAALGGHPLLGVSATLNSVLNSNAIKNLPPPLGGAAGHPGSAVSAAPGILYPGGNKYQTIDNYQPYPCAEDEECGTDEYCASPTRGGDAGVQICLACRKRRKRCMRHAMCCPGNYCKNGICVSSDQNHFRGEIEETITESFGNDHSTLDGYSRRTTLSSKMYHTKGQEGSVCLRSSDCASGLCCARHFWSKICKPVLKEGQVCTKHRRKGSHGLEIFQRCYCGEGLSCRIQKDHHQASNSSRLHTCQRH

Question: Which results are given for `CCCCCN1CC=CC23O[C@@H]4C=CCCOC(=O)C4[C@H]2C(=O)N(CCCO)[C@@H]3C1=O` (stereo not given in full)?
Answer: composite z-score [1]: 0.229; z-score [2]: 0.0103 (inactive); z-score [3]: -1.3 (inactive); z-score [4]: -0.506 (inactive); composite z-score [5]: -0.651; z-score [6]: 2.22 (inactive); composite z-score [7]: -0.257; composite z-score [8]: -0.272; composite z-score [9]: 0.0424; composite z-score [10]: -0.223; composite z-score [11]: 1.06; composite z-score [12]: -0.117; composite z-score [13]: -0.141; z-score [14]: -0.588 (inactive); composite z-score [15]: -0.0549; composite z-score [16]: -0.452; composite z-score [17]: -0.928; composite z-score [18]: -0.344; composite z-score [19]: 0.0124; composite z-score [20]: -0.166

Question: For `CC(C)(C)OC(=O)CC[C@]1(C(=O)NCC(O)CO)N=C(c2ccc(OCCCO)cc2)O[C@H]1c1ccccc1CN=[N+]=[N-]` (stereo not given in full), which composite z-score [1] is on record?
Answer: 1.06

Question: What about the z-score [2] of the same compound?
Answer: -0.624 (inactive)

Question: What about the z-score [3] of the same compound?
Answer: -0.867 (inactive)

Question: And the z-score [4]?
Answer: -0.859 (inactive)

Question: And the composite z-score [5]?
Answer: 3.59

Question: What about the z-score [6] of the same compound?
Answer: 0.301 (inactive)

Question: And the composite z-score [7]?
Answer: 0.716

Question: And the composite z-score [8]?
Answer: 0.27

Question: And the composite z-score [9]?
Answer: 1.08

Question: What about the composite z-score [10] of the same compound?
Answer: 0.61

Question: What about the composite z-score [11] of the same compound?
Answer: 0.982

Question: What about the composite z-score [12] of the same compound?
Answer: 1.27

Question: And the composite z-score [13]?
Answer: 1.33

Question: What about the z-score [14] of the same compound?
Answer: 0.121 (inactive)

Question: What about the composite z-score [15] of the same compound?
Answer: 1.5

Question: What about the composite z-score [16] of the same compound?
Answer: 0.554

Question: What about the composite z-score [17] of the same compound?
Answer: -0.256

Question: What about the composite z-score [18] of the same compound?
Answer: 0.676

Question: What about the composite z-score [19] of the same compound?
Answer: -0.0583

Question: What about the composite z-score [20] of the same compound?
Answer: 0.487

Question: Which results are given for `O=C1OCCC/C=C\[C@H]2OC34C=CCN(Cn5nnc6ccccc65)C(=O)[C@H]3N(CCCO)C(=O)[C@@H]4C12` (stereo not given in full)?
Answer: composite z-score [1]: 1.19; z-score [2]: -0.57 (inactive); z-score [3]: 0.0555 (inactive); z-score [4]: -0.264 (inactive); composite z-score [5]: 3.64; z-score [6]: 0.123 (inactive); composite z-score [7]: -0.225; composite z-score [8]: -0.9; composite z-score [9]: -0.0127; composite z-score [10]: -0.232; composite z-score [11]: 0.649; composite z-score [12]: -0.282; composite z-score [13]: 0.741; z-score [14]: 0.288 (inactive); composite z-score [15]: -1.34; composite z-score [16]: -0.556; composite z-score [17]: -1.43; composite z-score [18]: -0.921; composite z-score [19]: -1.16; composite z-score [20]: -0.0648

Question: For `C=CC[C@]1(C(=O)NCCN2CCOCC2)N=C(c2ccc(OCCCO)cc2)O[C@H]1c1ccccc1N=[N+]=[N-]`, which composite z-score [1] is on record?
Answer: 1.58

Question: And the z-score [2]?
Answer: -0.941 (inactive)

Question: What about the z-score [3] of the same compound?
Answer: -1.41 (inactive)

Question: And the z-score [4]?
Answer: -0.523 (inactive)

Question: And the composite z-score [5]?
Answer: 3

Question: And the z-score [6]?
Answer: 1.74 (inactive)

Question: What about the composite z-score [7] of the same compound?
Answer: 0.432

Question: What about the composite z-score [8] of the same compound?
Answer: 0.0879

Question: And the composite z-score [9]?
Answer: 0.991

Question: And the composite z-score [10]?
Answer: 0.509

Question: What about the composite z-score [11] of the same compound?
Answer: 0.529

Question: And the composite z-score [12]?
Answer: 1.22

Question: And the composite z-score [13]?
Answer: 1.31

Question: And the z-score [14]?
Answer: -0.448 (inactive)

Question: What about the composite z-score [15] of the same compound?
Answer: 1.08

Question: What about the composite z-score [16] of the same compound?
Answer: 0.287

Question: What about the composite z-score [17] of the same compound?
Answer: 0.327

Question: And the composite z-score [18]?
Answer: 1.05

Question: And the composite z-score [19]?
Answer: 0.283

Question: What about the composite z-score [20] of the same compound?
Answer: 1.6

Question: For `C=C[C@H](C)[C@H](OC(=O)Nc1ccc(OC)cc1)c1ccc(O)c2ccccc12`, which composite z-score [1] is on record?
Answer: -0.0544

Question: And the z-score [2]?
Answer: -25.3 (active)

Question: What about the z-score [3] of the same compound?
Answer: -20.9 (active)

Question: And the z-score [4]?
Answer: -3.05 (inactive)

Question: And the composite z-score [5]?
Answer: 0.645

Question: What about the z-score [6] of the same compound?
Answer: 0.355 (inactive)

Question: And the composite z-score [7]?
Answer: -0.151

Question: What about the composite z-score [8] of the same compound?
Answer: 0.585

Question: And the composite z-score [9]?
Answer: 0.0103

Question: And the composite z-score [10]?
Answer: -0.222

Question: What about the composite z-score [11] of the same compound?
Answer: 0.443

Question: What about the composite z-score [12] of the same compound?
Answer: -0.26

Question: What about the composite z-score [13] of the same compound?
Answer: 0.242

Question: What about the z-score [14] of the same compound?
Answer: -0.632 (inactive)

Question: What about the composite z-score [15] of the same compound?
Answer: 0.111

Question: And the composite z-score [16]?
Answer: -0.667

Question: And the composite z-score [17]?
Answer: -0.587

Question: And the composite z-score [18]?
Answer: 0.0608

Question: And the composite z-score [19]?
Answer: -0.0641

Question: And the composite z-score [20]?
Answer: 0.997
